From PubChem
This is a sample that favours compounds with a hit; in the whole collection about 3.3% have one here.
DRD3 agonist = qHTS of D3 Dopamine Receptor Agonist: qHTS. 0.58% of 410,000 active. D(3) dopamine receptor (Homo sapiens), P35462. AID 652048, 2013. D3R DiscoveRx beta-arrestin cells, luminescence, 90 min. max activation, %; in the data active means max activation above about 30%; further: 0% is about no effect
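Cells at 1500/well, incubated overnight, then treated with pinned compounds (dopamine as control) for 90 min at 37 degrees C. DiscoveRx reagent added for 30 - 60 minutes at room temperature; luminescence read.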
LDHA inh = qHTS assay for inhibitors of human lactate dehydrogenase; L-lactate dehydrogenase A chain (Homo sapiens), P00338; purified LDHA, NADH/diaphorase-resazurin fluorescence; hits give low values; 0.15% of 480,000 active; activity change, % (values are at about 110 or 230 µM); in the data active means activity change below about -30%; inconclusive means mostly about -25% to -30%;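 further: plate controls were DMSO wells for no effect and wells without enzyme for full effect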
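Enzyme activity of human lactate dehydrogenase 5 (2 nM; 0.06 mM NADH, 0.2 mM pyruvate, 5 min, RT) is measured via a resazurin/diaphorase fluorescence readout of residual NADH.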
PI5P4Ka inh = qHTS for Inhibitors of phosphatidylinositol 5-phosphate 4-kinase (PI5P4K); max response, %; Phosphatidylinositol 5-phosphate 4-kinase type-2 alpha (Homo sapiens), P48426; 1.2% of 330,000 active; PI5P4Kalpha enzyme, ADP-Glo luminescence, 60 min; hits give low values; AID 652105, 2013; active means max response of -50% or lower; inconclusive means between -30% and -50%; inactive means -30% or higher; further: value at the top dose of about 77 µM; on the % scale 0 is the no-effect control and ±100 the full control effect
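Quantitative HTS of the MLSMR library against PI5P4Kalpha with substrate. ATP added last at 5 microM final; room temperature, 60 minutes. Remaining ATP depleted, ADP converted and read as luminescence.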
DRD3 antagonist = qHTS of D3 Dopamine Receptor Antagonist: qHTS; D(3) dopamine receptor (Homo sapiens), P35462; max response, negative = inhibition, %; AID 652054, 2013; D3R cells, DiscoveRx beta-arrestin luminescence, antagonist mode; hits give low values; 2.5% of 360,000 active; in the data active means max response below about -50%; inconclusive means no clear call, values can overlap the other calls; further: on the % scale 0 is the no-effect control and ±100 the full control effect
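Cells plated overnight at 1500 cells/well, then exposed to library compounds with dopamine controls for 90 minutes at 37 degrees C. DiscoveRx reagent added for 30–60 minutes at room temperature; luminescence read, quantitative HTS format.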
PI4K2A block = qHTS for small molecular inhibitors of PI4K2A; Phosphatidylinositol 4-kinase type 2-alpha (Homo sapiens), Q9BTU6; purified PI4K2A, ADP-Glo luminescence, 1 h; hits give low values; activity change, negative = inhibition, % at 76.9 µM; 0.13% of 420,000 active; AID 1346378, 2018; in the data active means activity change below about -50%; inconclusive means mostly about -30% to -49%;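 further: -100% = wells without enzyme as full effect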
Target sequence (Q9BTU6 whole entry, looked up): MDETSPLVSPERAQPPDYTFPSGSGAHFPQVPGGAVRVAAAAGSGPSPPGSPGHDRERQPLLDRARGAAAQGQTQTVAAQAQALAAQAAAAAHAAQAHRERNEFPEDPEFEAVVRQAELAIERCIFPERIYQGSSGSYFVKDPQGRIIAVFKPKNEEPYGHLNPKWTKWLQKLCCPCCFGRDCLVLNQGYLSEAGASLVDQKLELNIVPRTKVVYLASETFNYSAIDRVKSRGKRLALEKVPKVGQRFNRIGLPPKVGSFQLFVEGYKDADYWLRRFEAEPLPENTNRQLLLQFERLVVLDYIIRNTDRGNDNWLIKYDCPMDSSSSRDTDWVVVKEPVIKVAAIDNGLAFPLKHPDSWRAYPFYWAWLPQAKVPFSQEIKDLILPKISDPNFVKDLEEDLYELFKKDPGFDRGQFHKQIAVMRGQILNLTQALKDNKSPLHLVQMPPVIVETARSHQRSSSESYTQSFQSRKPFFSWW
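In this quantitative HTS, ADP production by PI4K2A was quantified luminescently after 1 h at ambient temperature; 100 microM adenosine served as plate-quality control.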
Numbers without * were called inactive; ? = inconclusive; / = no result given.

SMILES	DRD3 agonist	LDHA inh	PI5P4Ka inh	DRD3 antagonist	PI4K2A block
Cc1cc(C)n(CCCNCC(O)COCc2cccs2)n1 (stereo not given)	/	0.0	/	/	/
ClC(CCN1CCN(Cc2ccccc2)CC1)c1ccccc1 (stereo not given)	-49.2	-1.5	1.8	-64.0*	-2.4
Cc1cccc(NC(=O)c2cc(-c3ccncc3)nc3ccccc23)c1	/	5.5	/	/	/
COc1ccc(C(NC(=O)CN2CCCCCC2)c2ccc(OC)cc2)cc1	-28.5	-1.7	1.8	-52.5*	0.2
O=C(Nc1ccc2c(c1)OCO2)c1sc(-c2ccco2)nc1-c1ccccc1	/	14.1	/	/	/
CN(C)C(CNC(=O)c1ccc(Br)cc1)c1ccco1 (stereo not given)	-25.0	0.0	6.5	-63.2*	-1.9
COc1ccc(OCc2cn(CC(=O)c3ccc(O)cc3)nn2)cc1	-5.1	7.5	-4.9	-19.7	-25.6
CCN(CC(=O)Nc1ccc([N+](=O)[O-])cc1OC)c1ccccc1	-2.1	-1.7	/	-67.9*	-1.3
CC(C)COCc1ccc(O)c2ncccc12	-15.3	19.5	-1.1	?	-2.5
CCCOc1ccc(NC(=O)c2cccc(C)c2)c2cccnc12	/	-7.4	/	/	/
CNC(=O)COC(=O)c1[nH]c(C)c(C(C)=O)c1C	-3.2	-12.2	/	-79.1*	6.3
COC(=O)c1ccccc1NC(=O)CN1CCC(C(=O)c2ccc3c(c2)OCCO3)CC1	40.0*	-4.9	/	42.7	-9.8
CCc1nc2c(OCc3ccc(Cl)cc3)cccn2c1N(C)C(=O)c1ccco1	-16.5	-1.5	?	-51.1*	0.2
O=C(NC1CC1)c1cn(-c2ccccc2)nc1-c1ccccc1	/	-1.4	/	/	/
CCCCN1CC[C@H](C)Oc2cc(Br)ccc2S1(=O)=O	/	/	/	/	-3.8
O=C(N1CCN(Cc2ccc3c(c2)OCO3)CC1)C12CC3CC(CC(C3)C1)C2	-29.5	1.9	/	-64.2*	0.1
Cc1cc(NCCNc2ccc(C#N)cn2)nc(C)n1	/	0.9	/	/	/
O=C(/C=C/c1ccccc1)Nc1cc(NC(=O)/C=C/c2ccccc2)cc(C(=O)O)c1	-9.4	0.7	-55.9*	-9.0	-3.8
O=C(Oc1c(Cl)cc(Cl)c2cccnc12)c1ccco1	-4.0	11.5	-9.9	-123.6*	-16.6
O=C(N/N=C/c1ccc(OC(F)F)cc1OC(F)F)c1ccc(Br)cc1	-13.0	-6.1	-4.2	-87.7*	6.0
CCC1CCC(N2CCN(c3ccc(F)cc3)CC2)CC1 (stereo not given)	-22.4	1.5	-2.6	-25.2	-2.9
O=C(CC(c1ccc(Cl)cc1)S(=O)(=O)c1ccccc1)c1ccccc1 (stereo not given)	/	1.9	/	/	/
N#CC1=C2SCN(Cc3ccco3)CN2C(=O)CC1c1ccc(Cl)cc1 (stereo not given)	-8.9	2.8	?	0.0	-6.9
Cn1c(C=O)c(C#CC(C)(C)O)c2ccccc21	11.6	-5.1	-7.6	17.1	-1.5
COc1ccc(CCn2c(N)cc(=O)[nH]c2=O)cc1OC	-13.2	2.7	-2.7	-86.4*	-5.4
SMILES	DRD3 agonist	LDHA inh	PI5P4Ka inh	DRD3 antagonist	PI4K2A block
O=C(NN=Cc1ccc2c(c1)OCO2)NN=Cc1ccc2c(c1)OCO2	45.7*	-8.5	-6.2	45.4	-12.5
CCn1c(O)c(C2=c3ccccc3=NC2=O)c2cc(Br)ccc21	-6.8	-2.7	0.3	-80.3*	-1.4
CN1CCN(CCCNC(=O)c2ccc(CSCc3cccc(Cl)c3)o2)CC1	-9.9	-10.5	0.5	6.2	1.3
CC(C)CCN1CCN(Cc2cccc(C(F)(F)F)c2)CC1CCO (stereo not given)	-18.6	-2.5	-0.5	-112.4*	0.8
COc1ccc(S[C@]2(C(=O)N3CCCC3)CC(=O)N(c3ccsc3)[C@@H]2c2ccc(OC)cc2)cc1	/	/	/	/	-0.5
Cc1ccc(Nc2n[nH]c(=S)s2)cc1F	-12.6	-3.0	-75.6*	?	6.9
COC(=O)[C@]1(C)CCC[C@@]2(C)C3CC[C@@]4(C)C[C@]3(CCC21)CC(=O)N4 (stereo not given in full)	5.0	-7.4	0.7	-18.0	0.4
COc1ccccc1NC(=O)C(C)OC(=O)CSCC(=O)Nc1ccc(C)cc1C (stereo not given)	1.3	-5.0	7.0	-2.3	1.0
C=CCn1c(SCCO)nc2c1c(=O)[nH]c(=O)n2C	/	9.9	/	/	/
O=c1[nH][nH]c(C(F)(F)F)c1C=Nc1ccccc1	-3.6	-4.8	-0.9	-53.9*	-3.9
O=C(NCCN1CCN(c2ccccc2)CC1)c1ccccc1F	15.9	-5.4	-4.8	-55.9*	-3.1
Nc1nccnc1C(=O)NCc1ccccc1F	/	-2.2	/	/	/
N#C/C(=N\Nc1cccc(Cl)c1)C(=O)c1ccccc1	6.9	1.8	14.7	-85.9*	3.0
COc1ccc(C(CNC(=O)c2oc3ccc(F)cc3c2C)N2CCCCC2)cc1 (stereo not given)	-22.7	1.6	24.7	-104.0*	-2.2
CC(O)(c1ccc(F)c(F)c1)c1nc(/C=C/c2ccccc2)cs1 (stereo not given)	-9.8	-2.7	2.2	0.0	-3.8
O=C(NC(c1ccc(-c2ccccc2)cc1)c1cnccn1)C1CCN(Cc2ccc3c(c2)OCO3)CC1 (stereo not given)	-9.4	-4.4	3.5	-65.8*	6.3
CN(C)CCC(=O)N1C/C(=C/c2ccccc2)C(=O)/C(=C\c2ccccc2)C1	-23.6	-2.0	-10.6	-85.3*	-24.7
COc1ccc(-c2nc3c(C#N)c[nH]n3c2NC2CCCC2)cc1	49.5*	-3.1	/	/	-0.8
CC(C)NC(=O)Nc1nnc([C@@H]2C[C@H](O)[C@@H](CO)O2)s1	38.4*	-2.6	2.1	-20.3	3.8
Cc1ccc2c(=O)cc(C(=O)NCCc3ccc(S(N)(=O)=O)cc3)oc2c1	0.4	-7.7	-78.5*	3.5	-17.0
COc1ccc(C)cc1NC(=O)C1CCN(S(=O)(=O)c2c(C)noc2C)CC1	39.8*	-2.2	-5.0	2.7	-2.1
c1ccc(CN2c3ccccc3-c3nc4ccccc4n3C2c2ccccn2)cc1 (stereo not given)	3.9	0.0	-7.7	-0.8	6.4
C/C=C/C=C/C(=O)Nc1ccc(OCCOC)cc1	/	0.2	/	/	/
Cc1nnc(Sc2cc(NCCCO)c([N+](=O)[O-])c3nonc23)s1	-25.3	26.0	-78.1*	-96.8*	?
COc1ccc(/C=C/C(=O)c2ccc(NC(=O)C34CC5CC(CC(C5)C3)C4)cc2)cc1	/	6.5	/	/	/
